# Test results taken from PMC7862700, “An all-to-all approach to the identification of sequence-specific readers for epigenetic DNA modifications on cytosine”.
# What was measured:
# Assay in all cases: DAPPL (digital affinity profiling via proximity ligation, sequencing); 10 mM Tris-HCl pH 7.5, 50 mM NaCl, 1 mM DTT, 4% glycerol, room temperature, 30 min; GST-TFs on glutathione beads, 16-mer random dsDNA library, 0.1% formaldehyde crosslink after washing; high values mean tight binding
# Settings in all cases: protein: recombinant; tags: N-terminal GST; dsDNA, one strand shown
# [1] = target: T1, ELK1 (Homo sapiens, UniProt P19419 1-428)
# T1 sequence: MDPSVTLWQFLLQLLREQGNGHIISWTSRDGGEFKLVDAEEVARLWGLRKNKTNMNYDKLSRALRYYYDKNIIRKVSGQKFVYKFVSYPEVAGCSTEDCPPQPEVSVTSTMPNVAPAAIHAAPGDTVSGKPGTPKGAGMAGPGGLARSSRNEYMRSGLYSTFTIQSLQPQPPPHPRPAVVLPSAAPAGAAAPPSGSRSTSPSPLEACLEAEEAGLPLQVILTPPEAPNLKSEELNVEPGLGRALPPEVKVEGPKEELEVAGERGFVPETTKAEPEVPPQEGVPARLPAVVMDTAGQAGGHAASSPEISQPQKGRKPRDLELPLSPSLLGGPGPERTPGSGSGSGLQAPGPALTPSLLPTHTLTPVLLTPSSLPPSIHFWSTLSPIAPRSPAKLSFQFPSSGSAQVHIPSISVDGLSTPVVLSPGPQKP
# Outline: (§1)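 A tag-only sample was pooled with DNA-barcoded human transcription factors that had been expressed in yeast as GST fusions and captured on glutathione beads. The pools were incubated for 30 min at room temperature with 200 nmole of a random double-stranded 16-mer DNA library in Tris/NaCl/DTT/glycerol buffer, then washed, crosslinked with 0.1% formaldehyde, proximity-ligated (BsaI/T4 ligase, 1 h, 37 °C), PCR-amplified and sequenced on an Illumina NextSeq500. Binding signal is each hexamer's read frequency for a factor divided by its frequency for the tag-only sample.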
# [2] = target: T2, GABPA (Homo sapiens, UniProt Q06546 1-454)
# T2 sequence: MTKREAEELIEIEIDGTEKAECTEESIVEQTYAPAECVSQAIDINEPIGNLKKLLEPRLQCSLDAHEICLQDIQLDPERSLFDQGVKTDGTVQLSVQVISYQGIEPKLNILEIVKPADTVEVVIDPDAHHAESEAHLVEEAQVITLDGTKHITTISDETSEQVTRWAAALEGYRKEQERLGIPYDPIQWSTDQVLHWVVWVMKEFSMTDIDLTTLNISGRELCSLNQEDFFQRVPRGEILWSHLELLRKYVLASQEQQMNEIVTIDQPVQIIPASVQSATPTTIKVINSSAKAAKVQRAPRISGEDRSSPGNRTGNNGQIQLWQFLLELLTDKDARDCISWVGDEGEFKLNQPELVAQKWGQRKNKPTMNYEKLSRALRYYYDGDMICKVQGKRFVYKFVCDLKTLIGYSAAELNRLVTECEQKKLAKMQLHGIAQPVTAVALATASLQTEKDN
# Outline: as §1
# [3] = target: T3, ERG (Homo sapiens, UniProt P11308 1-479)
# T3 sequence: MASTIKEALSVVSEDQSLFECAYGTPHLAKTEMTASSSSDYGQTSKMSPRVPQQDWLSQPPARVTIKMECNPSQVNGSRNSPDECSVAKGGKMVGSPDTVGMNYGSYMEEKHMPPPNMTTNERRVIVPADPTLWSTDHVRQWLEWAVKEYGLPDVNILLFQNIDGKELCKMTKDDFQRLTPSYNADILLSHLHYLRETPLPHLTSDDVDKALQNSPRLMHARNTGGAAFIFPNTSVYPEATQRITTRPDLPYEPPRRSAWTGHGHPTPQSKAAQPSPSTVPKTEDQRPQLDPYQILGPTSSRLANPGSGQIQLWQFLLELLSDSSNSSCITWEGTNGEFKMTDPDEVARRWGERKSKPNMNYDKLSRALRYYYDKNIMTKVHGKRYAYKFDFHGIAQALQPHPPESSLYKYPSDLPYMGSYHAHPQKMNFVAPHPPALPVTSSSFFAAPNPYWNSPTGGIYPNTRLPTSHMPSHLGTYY
# Outline: as §1
# [4] = target: ELF1 (Homo sapiens, UniProt P32519 1-619)
# Sequence of ELF1 (P32519 whole entry): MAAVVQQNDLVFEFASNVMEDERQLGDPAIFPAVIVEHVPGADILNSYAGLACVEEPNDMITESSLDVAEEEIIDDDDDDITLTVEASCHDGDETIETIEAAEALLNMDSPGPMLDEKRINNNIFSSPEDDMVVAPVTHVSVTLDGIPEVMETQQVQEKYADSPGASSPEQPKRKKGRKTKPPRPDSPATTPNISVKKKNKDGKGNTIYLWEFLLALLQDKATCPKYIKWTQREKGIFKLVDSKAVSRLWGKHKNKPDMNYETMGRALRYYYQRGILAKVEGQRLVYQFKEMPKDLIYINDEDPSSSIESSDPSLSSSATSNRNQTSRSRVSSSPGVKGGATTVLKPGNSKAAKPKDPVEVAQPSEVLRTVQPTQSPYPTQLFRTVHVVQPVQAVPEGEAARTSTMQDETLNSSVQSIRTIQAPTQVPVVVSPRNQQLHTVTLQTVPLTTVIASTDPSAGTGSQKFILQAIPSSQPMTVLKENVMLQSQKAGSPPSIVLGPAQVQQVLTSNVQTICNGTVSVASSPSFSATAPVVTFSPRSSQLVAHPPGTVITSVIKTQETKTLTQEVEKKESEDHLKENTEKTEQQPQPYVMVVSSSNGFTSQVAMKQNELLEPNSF
# Outline: as §1
# [5] = target: T4, EHF (Homo sapiens, UniProt Q9NZC4 1-300)
# T4 sequence: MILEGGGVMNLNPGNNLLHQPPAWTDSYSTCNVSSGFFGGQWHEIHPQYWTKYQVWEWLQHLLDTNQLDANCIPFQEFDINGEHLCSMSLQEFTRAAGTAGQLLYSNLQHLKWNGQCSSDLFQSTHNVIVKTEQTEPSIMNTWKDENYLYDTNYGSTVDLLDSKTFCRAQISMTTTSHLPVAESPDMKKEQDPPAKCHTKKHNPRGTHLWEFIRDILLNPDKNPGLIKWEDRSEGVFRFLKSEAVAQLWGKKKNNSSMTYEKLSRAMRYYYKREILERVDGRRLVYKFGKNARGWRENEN
# Outline: as §1
# [6] = target: SPIB (Homo sapiens, UniProt Q01892 1-262)
# Sequence of SPIB (Q01892 whole entry): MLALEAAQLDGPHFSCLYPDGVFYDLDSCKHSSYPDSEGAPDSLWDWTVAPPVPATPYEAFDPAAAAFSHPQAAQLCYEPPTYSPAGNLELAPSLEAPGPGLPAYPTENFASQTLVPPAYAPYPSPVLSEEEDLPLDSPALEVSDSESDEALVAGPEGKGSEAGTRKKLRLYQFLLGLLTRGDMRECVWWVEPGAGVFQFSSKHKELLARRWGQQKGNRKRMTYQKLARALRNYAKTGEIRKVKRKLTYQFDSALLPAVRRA
# Outline: as §1
# [7] = target: T5, FEV (Homo sapiens, UniProt Q99581 1-238)
# T5 sequence: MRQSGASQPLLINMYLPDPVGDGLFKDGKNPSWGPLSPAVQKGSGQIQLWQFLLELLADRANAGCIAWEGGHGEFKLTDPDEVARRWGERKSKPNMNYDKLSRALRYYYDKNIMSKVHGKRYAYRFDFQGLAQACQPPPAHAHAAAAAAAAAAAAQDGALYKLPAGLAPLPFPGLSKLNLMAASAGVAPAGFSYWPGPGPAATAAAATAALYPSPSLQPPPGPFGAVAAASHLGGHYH
# Outline: as §1
# [8] = target: ETV5 (Homo sapiens, UniProt P41161 1-510)
# Sequence of ETV5 (P41161 whole entry): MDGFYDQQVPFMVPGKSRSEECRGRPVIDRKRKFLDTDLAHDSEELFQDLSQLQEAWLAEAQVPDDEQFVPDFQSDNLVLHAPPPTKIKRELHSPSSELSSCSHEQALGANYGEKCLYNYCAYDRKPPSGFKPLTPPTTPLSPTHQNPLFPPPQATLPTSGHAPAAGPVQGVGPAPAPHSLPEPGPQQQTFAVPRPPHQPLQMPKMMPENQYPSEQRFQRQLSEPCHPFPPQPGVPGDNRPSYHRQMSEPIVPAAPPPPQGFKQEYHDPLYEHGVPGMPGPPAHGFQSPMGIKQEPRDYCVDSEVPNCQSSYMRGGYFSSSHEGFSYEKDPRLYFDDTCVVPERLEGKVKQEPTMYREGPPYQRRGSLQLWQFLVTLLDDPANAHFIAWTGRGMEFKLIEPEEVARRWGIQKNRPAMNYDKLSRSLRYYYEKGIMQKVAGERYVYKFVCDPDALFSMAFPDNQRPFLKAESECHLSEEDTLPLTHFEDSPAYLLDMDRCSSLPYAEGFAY
# Outline: as §1
# [9] = target: ELF4 (Homo sapiens, UniProt Q99607 1-663)
# Sequence of ELF4 (Q99607 whole entry): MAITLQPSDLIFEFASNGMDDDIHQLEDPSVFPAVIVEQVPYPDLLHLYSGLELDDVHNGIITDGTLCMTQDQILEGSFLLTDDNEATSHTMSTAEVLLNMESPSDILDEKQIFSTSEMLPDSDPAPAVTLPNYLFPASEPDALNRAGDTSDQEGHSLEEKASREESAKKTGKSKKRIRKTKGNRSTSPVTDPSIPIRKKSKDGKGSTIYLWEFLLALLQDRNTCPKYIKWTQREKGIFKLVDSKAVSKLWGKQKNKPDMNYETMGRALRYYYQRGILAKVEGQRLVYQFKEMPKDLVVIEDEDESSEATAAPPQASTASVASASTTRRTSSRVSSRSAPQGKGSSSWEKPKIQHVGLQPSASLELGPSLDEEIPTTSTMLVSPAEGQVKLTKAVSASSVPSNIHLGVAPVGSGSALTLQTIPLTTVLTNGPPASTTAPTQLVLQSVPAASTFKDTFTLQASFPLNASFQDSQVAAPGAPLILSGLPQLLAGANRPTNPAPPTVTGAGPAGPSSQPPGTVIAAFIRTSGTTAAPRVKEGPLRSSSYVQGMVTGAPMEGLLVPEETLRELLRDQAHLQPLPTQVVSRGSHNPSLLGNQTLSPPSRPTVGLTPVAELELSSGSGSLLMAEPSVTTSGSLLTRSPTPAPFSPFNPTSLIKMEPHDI
# Outline: as §1
# [10] = target: T6, ELK4 (Homo sapiens, UniProt P28324-2 1-405)
# T6 sequence: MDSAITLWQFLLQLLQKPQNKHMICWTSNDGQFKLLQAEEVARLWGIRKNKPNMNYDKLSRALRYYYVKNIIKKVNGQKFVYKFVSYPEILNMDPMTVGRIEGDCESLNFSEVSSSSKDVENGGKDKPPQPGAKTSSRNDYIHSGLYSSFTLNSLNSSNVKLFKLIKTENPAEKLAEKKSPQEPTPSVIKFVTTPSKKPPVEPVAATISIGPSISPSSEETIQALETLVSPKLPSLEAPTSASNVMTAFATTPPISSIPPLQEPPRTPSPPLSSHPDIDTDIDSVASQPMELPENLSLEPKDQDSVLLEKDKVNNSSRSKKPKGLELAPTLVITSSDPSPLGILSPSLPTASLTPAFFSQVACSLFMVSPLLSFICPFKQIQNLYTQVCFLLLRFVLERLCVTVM
# Outline: as §1
sequence,measurement,setting,value
CACAGC,binding signal,[1],"1.09 fold enrichment (6-mer frequency, TF over GST control)"
same,binding signal,[2],"1.02 fold enrichment (6-mer frequency, TF over GST control)"
same,binding signal,[3],"1.03 fold enrichment (6-mer frequency, TF over GST control)"
same,binding signal,[4],"1.11 fold enrichment (6-mer frequency, TF over GST control)"
same,binding signal,[5],"1.02 fold enrichment (6-mer frequency, TF over GST control)"
same,binding signal,[6],"1.05 fold enrichment (6-mer frequency, TF over GST control)"
same,binding signal,[7],"1.03 fold enrichment (6-mer frequency, TF over GST control)"
same,binding signal,[8],"1.01 fold enrichment (6-mer frequency, TF over GST control)"
same,binding signal,[9],"1.08 fold enrichment (6-mer frequency, TF over GST control)"
same,binding signal,[10],"1.04 fold enrichment (6-mer frequency, TF over GST control)"
